Inconclusive results are not listed. Unmarked numbers belong to inactive results. Activity calls are given as the source filed them. Calls come from the whole dose curve; as a rule, active = well fitted inhibition curve with a large enough effect; inconclusive = small, poorly fitted or top-dose-only effect; inactive = flat fitted curve, though single readings scatter.
Test: Drug repurposing screens with cells derived from glioblastoma tumor samples (AID 1345199); note: nearly all actives have a fitted effect of over 40% in size
Settings: GBM patient neurospheres viability, ATP luminescence, 48 h
Description: CD133+ cells were isolated from GBM patient biopsies and cultured as neurospheres. Neurospheres from four patients were used to screen the NCATS pharmaceutical collection (NPC) library of approved drugs and bioactive compounds. […] The neurospheres were incubated with drugs for 48 hours in 1536-well format, then assayed with an ATP content cell viability assay. […] These hits were cherry picked to confirm activity in the four original GBM lines screened plus three other slower growing GMB lines (unable to yield enough cells for a full primary screen). Variable activities of the confirmed primary hits in the different GBM patient lines were observed. The patient line 206 responded to the greatest number of compounds and line 923 responded to the least amount of active compounds.

[1] = at 45.9 µM (top of the series), tumour line B
[2] = at 45.9 µM (top of the series), tumour line D
[3] = at 46 µM (top of the series), tumour line A
[4] = at 46.1 µM (top of the series), tumour line C
% is set by controls: 0 for no effect and ±100 for the full control effect; potency is the fitted concentration of half-maximal effect.

Compound: O=C(c1ccccc1)c1ccccc1
- activity, negative = cell killing [1]: 2.19%
- activity, negative = cell killing [2]: 8.55%
- activity, negative = cell killing [3]: -8.04%
- activity, negative = cell killing [4]: -0.361%

Compound: O=C(O)CNC(=O)CNC(=O)CNC(=O)CSC(=O)c1ccccc1
- activity, negative = cell killing [1]: 2.75%
- activity, negative = cell killing [2]: -4.9%
- activity, negative = cell killing [3]: -23.1%
- activity, negative = cell killing [4]: -10.1%

Compound: CN=C(N)NC(=O)Nc1c(C)cccc1C
- activity, negative = cell killing [1]: -6.83%
- activity, negative = cell killing [2]: -0.753%
- activity, negative = cell killing [4]: 0.539%
- Potency (tumour line A): 17.8 µM (active)

Compound: CN1CCC(=C2c3ccccc3CCc3cccnc32)CC1
- activity, negative = cell killing [1]: -11.9%
- activity, negative = cell killing [2]: -28.7%
- activity, negative = cell killing [4]: -24%
- Potency (tumour line A): 11.2 µM (active)

Compound: CO[C@@H]1[C@@H](O[C@@H]2O[C@H](C)[C@@H](O[C@H]3C[C@@](C)(O)[C@@H](O)[C@H](C)O3)[C@H](N(C)C)[C@H]2O)[C@@H](CC=O)C[C@@H](C)[C@@H](O[C@@H]2CC[C@H](N(C)C)[C@@H](C)O2)/C=C/C=C/C[C@@H](C)OC(=O)C[C@H]1OC(C)=O
- activity, negative = cell killing [1]: -18.6%
- Potency (tumour line A): 15.8 µM (active)

Compound: O=C(O)/C=C(\CC(=O)O)C(=O)O
- activity, negative = cell killing [1]: -11.5%
- activity, negative = cell killing [2]: -18%
- Potency (tumour line A): 20 µM (active)

Compound: C[C@@H](C1=C(CCN(C)C)Cc2ccccc21)c1ccccn1
- activity, negative = cell killing [1]: -18.9%
- activity, negative = cell killing [4]: -5.63%
- Potency (tumour line A): 17.8 µM (active)

Compound: CC(=O)OCC[N+](C)(C)C
- activity, negative = cell killing [1]: -0.685%
- activity, negative = cell killing [2]: 1.13%
- activity, negative = cell killing [3]: -13.5%
- activity, negative = cell killing [4]: 18%

Compound: CC(=O)OCC(=O)[C@@]1(O)[C@H](OC(C)=O)C[C@H]2[C@@H]3CCC4=CC(=O)C=C[C@]4(C)[C@@]3(F)[C@@H](O)C[C@@]21C
- activity, negative = cell killing [1]: -11.4%
- activity, negative = cell killing [2]: -13%
- activity, negative = cell killing [3]: -9.78%
- activity, negative = cell killing [4]: -2.85%

Compound: O=C(CCCCC(=O)Nc1c(I)cc(I)c(C(=O)O)c1I)Nc1c(I)cc(I)c(C(=O)O)c1I
- activity, negative = cell killing [1]: 0.519%
- activity, negative = cell killing [2]: -19.2%
- activity, negative = cell killing [3]: -28.1%
- activity, negative = cell killing [4]: 4.23%

Compound: O=C(CCCCCCCCC#CI)Oc1ccccc1
- activity, negative = cell killing [1]: -16.2%
- activity, negative = cell killing [2]: -0.884%
- activity, negative = cell killing [3]: -21.9%
- activity, negative = cell killing [4]: -10.1%
